mHTT-CaM PPI inh = mutant huntingtin-calmodulin interaction inhibitors – biochemical, AlphaScreen, primary screen; inhibition, % at 15 µM; AID 1671202, 2021; AlphaScreen His-mHTT/GST-CaM binding, luminescence; hit rate 3.6% among 190,000; P42858;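 also: 0% = both proteins with DMSO and 100% = one protein alone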
Pf apPOL block = Pf-apPOL inhibitors, biochemical, fluorescence. inhibition, % at 10 µM. Recombinant Pf-apPOL, molecular beacon fluorescence, 1.5 h. AID 1794808, 2022. hit rate 0.25% among 210,000
* = called active by the depositor; · = not tested or not shown. Many of the other results were omitted from the sample, so hits are more common in it than they were. Rule as the data show it: active = inhibition above about 50%; inactive = the rest.

SMILES	mHTT-CaM PPI inh	Pf apPOL block
OC[C@H]1O[C@@H](n2cnc3c(NC4CCCCC4)ncnc32)[C@H](O)[C@@H]1O	·	8
CC(C)(C1=CC(=O)c2ccccc2C1=O)C1OCC2(CO1)CC1C=CC2C1 (stereo not given)	53*	·
COc1ccc(NS(=O)(=O)c2cccc(C(=O)Nc3cccc(C(=O)O)c3)c2)cc1	4	4
O=C(c1nnn(-c2ccccc2F)c1-c1ccccn1)N1CCN(c2ncccn2)CC1	0	-5
CC1=Nc2ccccc2C1=Cc1c(O)n(-c2cccc(Br)c2)c(=O)[nH]c1=O	96*	-2
CCC(=O)NC(c1ccccc1Cl)c1cc([N+](=O)[O-])c2cccnc2c1O (stereo not given)	100*	-3
CCc1ccccc1NS(=O)(=O)c1cc(OC)ccc1OC	-3	7
c1ccc(C2C3=C(CCCC3)Nc3nc4ccccc4n32)cc1 (stereo not given)	100*	0
CC(C)CCNC(=O)C1(C)CCC(=O)N1CCCN1CCC(Cc2ccccc2)CC1 (stereo not given)	4	0
COc1ccc(C)cc1NC(=O)c1coc(=O)c2ccccc12	3	0
Cc1ccc(C)c(CNC(=O)c2cc3c(=O)n(C)c4ccccc4n3n2)c1	-6	-4
CC(NC(=O)c1cn2c(n1)CCCC2)c1ccc(F)cc1 (stereo not given)	10	-8
CCCc1c(C)nc2c(C(=O)NCc3ccccc3)c[nH]n2c1=O	21	-9
CCN(CC)C(=O)Oc1c(I)cc(Cl)c2cccnc12	-1	-9
CCOc1cccc(C(=O)Nc2cc(-c3nc4ncccc4o3)ccc2Cl)c1	-5	-11
CC(=O)N1CCC2(CC1)N=C(c1ccc3c(c1)OCO3)CC(c1ccccc1O)N2 (stereo not given)	18	8
OCCN=Cc1c(O)n(-c2c(Cl)cccc2Cl)c2ccccc12	85*	-1
CCNCCNC(=O)c1c(O)c2cc(F)cc3c2n(c1=O)C(C)CC3 (stereo not given)	98*	-66
CC1=CC(=NS(=O)(=O)c2ccc(Br)cc2)C=C(C)C1=O	52*	-5
CCOc1ccccc1/C=C1\C(=O)Nc2ccc(Cl)cc21	64*	6
N#Cc1ccc(C(=O)Nc2nnc3ccccn23)cc1	33	-5
Cc1ccc(-c2nn(-c3cc(N4CCNCC4)ccc3[N+](=O)[O-])c(=O)c3ccccc23)cc1C	100*	0
CCC(Sc1ccccc1)C(=O)Nc1nnc(-c2ccc(OC)cc2OC)s1 (stereo not given)	-5	-2
O=C(c1ccc(C(F)(F)F)cc1)N1CCC(=O)N([C@H](COCc2ccc(C(F)(F)F)cc2)Cc2ccccc2)CC1	99*	-1
Cc1cccc(C2=NN(c3ccc(Br)cc3)[C@@H](C(=O)N3CCOC3=O)[C@@H]2c2ccc(Cl)cc2)c1	80*	-4
SMILES	mHTT-CaM PPI inh	Pf apPOL block
O=C(Nc1nnc(COc2ccccc2)s1)c1cccs1	-1	0
Cc1ccc(-n2c(O)c(C=C3C=CC=N3)c(=O)[nH]c2=O)cc1	12	0
CC(=O)N1CCc2[nH]c3ccc(C(=O)NCc4ccc(N5CCCC5)cc4)cc3c2C1	89*	-2
Fc1ccc2c(c1)C1C=CCC1C(c1ccc(Cl)cc1)N2 (stereo not given)	75*	0
CC(=O)Nc1ccc(SC[C@H](CC(C)C)N2CCN(CCc3ccccc3)CCC2=O)cc1	50	-4
Cc1ccc(-c2ccc(CN3C(C)C(=O)N(Cc4cn(CCC5OCCO5)nn4)CCS3(=O)=O)cc2)cc1 (stereo not given)	-1	-4
CCNC(=O)c1ccc2c3c(onc13)-c1ccccc1C2=O	51*	0
CCOc1ccc(N=C2C(=O)N(CN3CCCCC3)c3ccccc32)cc1	65*	12
CCCC(=O)NC(c1ccc(N(C)C)cc1)c1cc(Cl)c2cccnc2c1O (stereo not given)	43	-2
COc1ccccc1NC(=O)CN1C(=O)C(c2ccc(Cl)cc2)=NC12CCCCC2	-3	0
Cc1cccc(NC(=O)N2CCC(CCOc3ccncc3)CC2)c1	-3	-5
Cc1cccc(CN2CCCn3nc(C(=O)NCc4ccccc4C)cc3C2=O)c1	-3	-1
Cc1cc(NC(=O)Cc2csc(NC(=O)c3ncccn3)n2)no1	100*	-2
CCc1ccccc1NC(=O)N1CCc2cn(CCOC)c3cccc(c23)C1	14	-4
Cc1ccc(C(c2ccc(C)o2)c2ccccc2Br)o1	-16	-1
Nc1ccc(S(=O)(=O)c2ccc(N)c(N)c2)cc1N	9	48
OCCNCCOc1ccc(Br)cc1	-3	-5
Cn1nc(-c2nc(C3CC3)no2)c2c1CCN(C(=O)Nc1ccccc1)C2	12	0
COc1ccc(C2CC(C(F)(F)F)n3nc(C(=O)N(C)Cc4ccccc4)c(Cl)c3N2)cc1 (stereo not given)	89*	-4
Cc1ccc(S(=O)(=O)NCCC2CCN(C(=O)c3ccccc3)CC2)cc1	46	3
Cc1ccc(N2COc3ccc(Cl)cc3C2)cc1	64*	-5
CN(C)c1ccc(CNC(=O)CCC(=O)N2CCCn3nc(-c4cccn4C)cc32)cc1	74*	-1
COc1nn(C)cc1C(=O)N1CCN(C(=O)C2CC2c2ccccc2)CC1 (stereo not given)	-7	1
O=C1Nc2ccc(Br)cc2/C1=C/c1ccc(OC2CCCC2)cc1	46	-12
O=C(c1ccco1)N1CCCC2(CC(c3ccncc3)=CO2)C1 (stereo not given)	4	-2
SMILES	mHTT-CaM PPI inh	Pf apPOL block
COc1cc(/C=C2/C(=O)N(c3cccc(Br)c3)N=C2C)ccc1OC(C)C	18	0
CCCCNC(=O)C1CC(=O)N(CCc2ccccc2)C1 (stereo not given)	-4	-1
O=C1Nc2ccccc2C1=Nc1ccc(C(=O)c2ccccc2)cc1	3	0
CC(=O)N1CCc2sc(C(=O)NCc3cccc(Br)c3)cc2C1	56*	0
CCn1c(C2CCN(Cc3ccc(F)cc3)C2)nc2cccnc21 (stereo not given)	12	-8
COc1ccc(S(=O)(=O)NCc2ccc(F)cc2)cc1OC	-1	68*
Cn1nc(C(=O)NCc2ccc(F)cc2)c2c1CCN(C(=O)c1ccc(F)cc1)C2	-6	-4
CC(C)(C)C1CC=C2C(C#N)=C(N)C(C#N)(C#N)C(c3c[nH]c4ccccc34)C2C1 (stereo not given)	98*	24
Fc1cccc2c1NC(c1ccc(Br)cc1)C1CC=CC21 (stereo not given)	40	4
Cc1cccc(NC(=O)C2(C)Oc3cccnc3N(C)C2=O)c1C (stereo not given)	-10	3
Cc1cccc(N=Cc2cc3c(cc2[N+](=O)[O-])OCO3)c1	86*	2
